Several values for one entry are separate records, joined by “and”; a condition that tells them apart may be missing. Equal values may be shown once. Compounds without any hit were thinned out: in the full panel of roughly 83,000, 20% have a hit.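 Plates (96-well) were seeded with cells, treated with compound at one concentration, and incubated for 48 hours before percent growth was determined.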 Activity calls are given as the source filed them. The calls were made as follows: active = growth percent below 10; inactive = the rest.
Test system: MDA-MB-468 breast
Assay: NCI-60 one-dose screen, 48 h (100 = growth as untreated, 0 = no growth, -100 = all killed)
Settings: 10 µM unless noted

SMILES	growth
Nc1c(Br)cc(O)c2c1C(=O)c1ccccc1C2=O	-9.43% (active)
CC(=O)OCCC/C(=C/c1cc2ccccc2c2ccccc12)[N+](=O)[O-]	-69% (active)
C/C(=C\CCc1ccoc1)CC/C=C(\C)CCCN1CCC(CO)CC1	14.5% (inactive)
Oc1c(CCl)cc(Cl)cc1Cc1cc(Cl)cc(Cc2cc(Cl)cc(CCl)c2O)c1O	18.8% (inactive)
c1cc(C2CCCCC2)ccc1-c1cnc2nonc2n1	2.69% (active)
COc1ccc2c(c1)N(CCO)C1=C(C(=O)OC1)C2c1cc(OC)c(OC)c(OC)c1 (stereo not given)	3.62% (active)
CCCn1nc(C(=O)N2CCCCC2)c2c1CCC(N1CCC(c3ccncc3)CC1)C2 (stereo not given)	104% (inactive)
COc1cccc(-c2nc3sccn3c2-c2ccnc(NCCN3CCCNS3(=O)=O)n2)c1	102% (inactive)
C/C(=C(/c1ccc(O)cc1)c1ccc(OCCN2CCCC2)cc1)c1ccc(Cl)cc1	13.5% (inactive)
COc1ccc(C(=O)C2=CC(=O)C(=O)C2)cc1OC	108% (inactive)
CCOC(=O)c1cn2ncnc(Oc3ccc(NC(=O)NC4CC4)c(Cl)c3)c2c1C	90.1% (inactive)
Cn1ncc2c(Nc3ccc(Br)cc3)nc(Nc3ccc(Br)cc3)nc21	51.4% (inactive)
O=C(/C=C1\C=CN(CCCCF)c2ccccc21)n1ccc2ccccc21	91.2% (inactive)
Cc1cccc2ccccc12	103% (inactive)
O=C(Nc1ccc(Br)cc1F)c1cc(Br)ccc1O	-13.6% (active)
CC1(C)NC(=S)NC1=O	109% (inactive)
Cc1ccc(/C=C/c2nn3c(-c4ccco4)nnc3s2)cc1C	107% (inactive)
C(CCCSC1=NCCN1)CCSC1=NCCN1	92% (inactive)
C=CCN=c1sc(-c2ccc3ccccc3c2)cn1NC(=O)c1cc2ccc1CCc1ccc(cc1)CC2	39.1% (inactive)
C=CC(C)C(C)(C)O (stereo not given)	106% (inactive)

SMILES	growth
COc1ccc2[nH]c(O)c(/C=c3/cc4c(c(-c5cc(OC)c(OC)c(OC)c5)n3)=Nc3ccccc3-4)c2c1	49.7% (inactive)
COc1cccc(/C=N/NC(=O)c2ccccc2N2CCCC2)c1O	0.775% (active)
CN(C)c1ccc(-c2c(NC(C)(C)C)nc3c(OCCc4ccccc4)cccn23)cc1	-19.6% (active)
CCCCCCCn1cc2c(N[C@H](C)c3ccccc3)ncnc2n1	119% (inactive)
CCCC/C(=C\c1ccc(O)c(O)c1)C(=O)NC(Cc1ccccc1)C(=O)C(=O)NCCc1ccc(OC)cc1 (stereo not given)	93.2% (inactive)
O=C1N=c2cc3c(cc2=C/C1=C/c1sc(=S)n(CCc2ccc(O)cc2)c1O)OCCO3	42.5% (inactive)
O=C(Nc1ccncc1)C(=O)c1cn(S(=O)(=O)c2ccccc2F)c2ccccc12	16.4% (inactive)
O=C1C(Cl)=C(Nc2ccccn2)C(=O)c2ccccc21	37.1% (inactive)
COc1ccc(CCN2C(=O)C(C)(C)SC2=S)cc1OC	105% (inactive)
COC(=O)c1nc(-c2ccccc2)oc1S(=O)(=O)N1CCN(c2ccc(OC)cc2)CC1	22.6% (inactive)
CCOCC(O)(c1ccc(Cl)cc1)c1ccc(Cl)cc1	102% (inactive)
C#CCn1cccc1CNc1ccc(OC)cc1	-76.9% (active)
COc1ccc2nc(N=Nc3c(O)ccc4ccccc34)sc2c1	25.3% (inactive)
COC(=O)/C(CCC=C(C)C)=C1\[C@@H](OC(C)=O)C[C@@]2(C)[C@H]1C[C@@H](O)[C@H]1[C@@]3(C)CC[C@H](NCCN)[C@@H](C)[C@@H]3CC[C@@]12C	58.6% (inactive)
O=C(CCl)N(O)c1ccc(/C=C/c2ccccc2)cc1	25% (inactive) and 6.6% (active)
CN(C)S(=O)(=O)c1ccc(S(=O)(=O)Nc2cccc(Cl)c2N2CCCCC2)cc1	67.8% (inactive)
NC(=S)N/N=C(/CCN1CCCC1)CC(C1=C(O)C2=CCCCC2OC1=O)c1ccccc1 (stereo not given)	17.9% (inactive)
O=Nc1ccc(Nc2ccccc2)cc1	-8.9% (active)
COC(=O)/C=C1\SC(=Nc2cccc(OC)c2)N(CCc2c[nH]c3ccccc23)C1=O	64% (inactive)
CC12CCCC(CC(=O)c3[nH]c4ccccc4c31)C2 (stereo not given)	-47.5% (active)

— PubChem BioAssay (NCI)
